Results published in PubChem BioAssay (EPA / NIEHS).
Several values for one entry are separate records, joined by “and”; a condition that tells them apart may be missing. Identical values can stand only once. Some compounds were tested as several samples or in several runs, with calls that do not always agree. Activity calls are given as the source filed them. The calls were made as follows: active = hit-call score of the fitted dose curve at least 0.9, where 1 is the maximum; inactive = score below 0.9.

read-out: CYP4A11 (gene 1579); assay: LTEA_HepaRG_CYP4A11: Life Technologies and Expression Analysis (LTEA) Assay for CYP4A11 using HepaRG (AID 2283486); settings: mRNA level, 48 h; actives raise or lower the signal
Protocol: LTEA_HepaRG is a cell based, multiplexed-readout assay that uses HepaRG, a human liver cell line, with measurements taken at 48 hours after chemical dosing on a 96-well plate.LTEA_HepaRG_CYP4A11 is one of 102 assay component(s) measured in the LTEA HepaRG cell culture assay. It is a marker of NR mediated metabolism.Data from the assay component LTEA_HepaRG_CYP4A11 was analyzed into 1 endpoint. This assay endpoint, LTEA_HepaRG_CYP4A11, was analyzed with bidirectional fitting relative to DMSO as the negative control and baseline of activity. Using a type of inducible reporter, measures of mRNA induction for gain or loss-of-signal activity can be used to understand regulation of transcription factor activity. To generalize the intended target to other relatable targets, this assay endpoint is annotated to the cyp intended target family, where the subfamily is xenobiotic metabolism.
A total of 1060 chemcials from the ToxCast library were tested in eight-point concentration-response experiments. Cell culture and cytotoxicity assays were conducted at Thermo Fisher Scientific's Custom Services facility (Madison, WI). A single lot of human HepaRG cells (Thermo Fisher Scientific, Frederick, MD) was used for the cell culture experiments. 96-well format collagen type I coated plates of human HepaRG cells were prepared using established methods. Briefly, cryopreserved HepaRG cells were thawed, plated at a density of approximately 100,000 cells/well in HepaRG Thaw, Plate, and General Purpose media (HPRG770, Thermo Fisher Scientific), and incubated for 48 hours. 0.5% DMSO was selected as vehicle control to balance the requisite need of DMSO in HepaRG cultures to maintain differentiation (for example, baseline metabolism, proportions of hepatocytes vs. cholangiocytes), while enabling further hepatic receptor pathway activation (for example, PXR and CAR) in response to chemical exposure. 48 hours after plating, the culture medium was replaced with HepaRG Serum-Free Incudtion Media. Cells were exposed to each test chemical in duplicate and maintained in CO2 incubators for another 48 hours. Chemical plates were thawed to room temperature and 200x concentrations of treatment groups were prepared. 8-point conentration-reponse curves were made with the highest exposure at 100 uM, followed by half-log dilutions, all in 0.5% DMSO. Each test plate contained variouse controls, induction positive controls (1mM phenobarbital), cytotoxicity positive controls ([…] aflatoxin B1), vehicle controls (0.5% DMSO), and total lysis controls (0.5% DMSO). Cell morphology images were taken using an Essen IncuCyte FLR automated microscope, with six 96-well plates imaged in about 24 minutes. Images were captured and exported and JPEG files. Spent culture media was transfered to black-well plates for the LDH assay, and remaining media was sorted at -80 C for later use. Cells were treated with RLT buffer and frozen until shipped for gene expression analysis. Total RNA was isolated from the cell suspension in 75 uL of Buffer RLT (Qiagen, Germantown, MD 20874) by Quintiles/Expression Analysis (Durham, NC) using a custom isolation procedure. Total RNA from each plate well was transferred to a preamplification plate. Fluidigm's 96.96 Dynamic ArrayTM (Fluidigm, Amsterdam, the Netherlands) technology was used for gene expression analyses by quantitative reverse transcription polymerase chain reaction (qRT-PCR, performed by Quintiles/Expression Analysis, Durham, NC)89. Standard TaqManTM Assays (Applied Biosystems/ThermoFisher Scientific, Foster City, CA) were used to assess the expression of 93 genes selected based on their selectivity and sensitivity to important hepatic receptors known to be modulated by environmental chemicals; importance in human hepatocyte functionality; and hepatotoxicity. […]

| SMILES | AC50 | outcome |
| --- | --- | --- |
| COc1cnc(OC)n2nc(NS(=O)(=O)c3c(OCC(F)F)cccc3C(F)(F)F)nc12 | 11.5 µM (active) | – |
| OC(c1ccc(Cl)cc1)(c1cncnc1)c1ccccc1Cl (stereo not given) | 70.4 µM (active) | – |
| CCNc1nc(Cl)nc(NCC)n1 | – | inactive |
| Cc1cc(Cl)ccc1OCC(=O)O | 12 µM (active) | – |
| O=C(Nc1ccccc1)Nc1ccnc(Cl)c1 | 36.6 µM (active) | – |
| CCCC1COC(Cn2cncn2)(c2ccc(Cl)cc2Cl)O1 (stereo not given) | 34.7 µM (active) | – |
| COC(=O)C=C(C)OP(=O)(OC)OC | – | inactive |
| CC(C)C1(C)N=C(c2nc3ccccc3cc2C(=O)O)NC1=O (stereo not given) | – | inactive |
| CON(C)C(=O)Nc1ccc(Cl)c(Cl)c1 | 86.6 µM (active) | – |
| N#Cc1cc(Br)c(O)c(Br)c1 | 26.6 µM (active) | – |
| CCOC(=O)C(Cl)Cc1cc(-n2nc(C)n(C(F)F)c2=O)c(F)cc1Cl (stereo not given) | – | inactive |
| CC(C)(C)c1ccc(CSc2cnn(C(C)(C)C)c(=O)c2Cl)cc1 | 1.75 µM (active) | – |
| CCCCNC(=O)n1c(NC(=O)OC)nc2ccccc21 | – | inactive |
| Cc1ccc(-c2c(Cl)nc(C#N)n2S(=O)(=O)N(C)C)cc1 | 10.4 µM (active) | – |
| Oc1ccccc1-c1ccccc1 | – | inactive |
| COC(=O)c1ccccc1C(=O)OC | – | inactive |
| COC(=O)N(OC)c1ccccc1COc1ccn(-c2ccc(Cl)cc2)n1 | – | inactive |
| CNC(=O)ON=CC(C)(C)SC | – | inactive |
| CCON=C(CC)C1=C(O)CC(c2c(C)cc(C)cc2C)CC1=O (stereo not given) | 25 µM (active) | – |
| COP(N)(=O)SC (stereo not given) | – | inactive |

| SMILES | AC50 | outcome |
| --- | --- | --- |
| C#CCOS(=O)OC1CCCCC1Oc1ccc(C(C)(C)C)cc1 (stereo not given) | 25.9 µM (active) | – |
| N#Cc1nn(-c2c(Cl)cc(C(F)(F)F)cc2Cl)c(N)c1S(=O)C(F)(F)F (stereo not given) | 24.6 µM (active) | – |
| CN(C)C(=S)SSC(=S)N(C)C | – | inactive |
| CC1=C(C(=O)Nc2ccccc2)SCCO1 | – | inactive |
| CCOc1cc(Oc2ccc(C(F)(F)F)cc2Cl)ccc1[N+](=O)[O-] | 41.6 µM (active) | – |
| CO/C=C(/C(=O)OC)c1ccccc1Oc1cc(Oc2ccccc2C#N)ncn1 | 66.4 µM (active) and 68.3 µM (active) and 40.2 µM (active) | – |
| CS/C(C)=N/OC(=O)N(C)SN(C)C(=O)O/N=C(\C)SC | – | inactive |
| O=C(O)COc1nc(Cl)c(Cl)cc1Cl | – | inactive |
| CCCCNC(=O)OCC#CI | – | inactive |
| CCCCC(CC)COC(=O)c1ccccc1C(=O)OCC(CC)CCCC (stereo not given) | – | inactive |
| CCCN(CCC)c1c([N+](=O)[O-])cc(S(N)(=O)=O)cc1[N+](=O)[O-] | 93.5 µM (active) and 15.8 µM (active) | inactive |
| O=C(O)c1nc(Cl)ccc1Cl | – | inactive |
| COc1nc(NC(C)C)nc(NC(C)C)n1 | – | inactive |
| CCc1nn(C)c(C(=O)NCc2ccc(C(C)(C)C)cc2)c1Cl | 0.393 µM (active) | – |
| Cc1c(F)c(F)c(COC(=O)C2C(/C=C(\Cl)C(F)(F)F)C2(C)C)c(F)c1F (stereo not given) | – | inactive |
| CCNc1nc(Cl)nc(NC(C)C)n1 | 50 µM (active) | – |
| CC(C)Oc1cc(-n2nc(C(C)(C)C)oc2=O)c(Cl)cc1Cl | 45.6 µM (active) | – |
| CCCCOC(=O)c1ccccc1C(=O)OCCCC | – | inactive |
| C=CC1(C)OC(=O)N(c2cc(Cl)cc(Cl)c2)C1=O (stereo not given) | – | inactive |
